Source: PubChem BioAssay (National Center for Advancing Translational Sciences (NCATS))
Only some compounds are listed: those with a hit (about 19% of all), similar ones and a draw of the others.
HT1080NT lethal = kills 2HG-producing HT-1080-NT fibrosarcoma cells; AID 686970; hit rate 1.6% among 360,000; HT-1080-NT fibrosarcoma viability, CellTiter-Glo ATP luminescence, 48 h; Potency, µM (top dose mostly 46.1 µM), inactives show at the top dose activity, negative = less viability, usual class: cytotoxic;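 further: NT is the 2HG producing partner of a matched IDH1 knockdown line; potency means the concentration at half of the fitted maximal effect; 0% = DMSO-treated cells and -100% = media-only wells without cells; nearly all actives have a fitted effect of over 55% in size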
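Viability of the 2HG-overproducing fibrosarcoma line after 48 hours of compound exposure at 37 degrees C was determined by luminescence with CellTiter-Glo, and concentration-effect curves were then fitted and categorized.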
DT40 TDP1 no CPT = qHTS for Inhibitors of human tyrosyl-DNA phosphodiesterase 1 (TDP1): qHTS in cells in absence of CPT. hit rate 15% among 420,000. DT40 Tdp1-/- hTDP1 cells, no CPT, ATP luminescence, 48 h. Potency, µM (series often up to 46.2 µM), for the others: at the highest dose activity change, negative = growth inhibition, most hits filed as inhibitors; further: potency means the concentration at half of the fitted maximal effect; nearly all actives have a fitted effect of over 55% in size
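Readout: luminescence from CellTiter-Glo after 30 min in the dark at RT. Cells: DT40 Tdp1-/- with stable hTDP1, 400/well. Exposure: compounds alone, ≥48 hr, 37 °C.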
IL-1B inflam inh = inhibitors of inflammasome signaling (IL-1 beta secretion); THP-1 LPS/ATP IL-1B secretion, AlphaLISA, 16 h; hits give low values; activity change, % at 57.5 µM; hit rate 4.7% among 360,000; AID 743279; in the data active means activity change below about -50%; inconclusive means mostly about -30% to -49%
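THP-1 cells pretreated 1 hr with compounds (up to 57.5 uM final), then stimulated with LPS (250 ng/mL final) plus ATP (1.25 mM final); secreted IL-1B measured by AlphaLISA after 16 hr, decreased signal indicating inhibition.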
HT1080 IDH1KD tx = toxicity to HT-1080 IDH1 knockdown cells (counter line); HT-1080 IDH1 knockdown viability, ATP luminescence, 48 h; Potency, µM (top dose mostly 46.1 µM), for the others: top-dose activity, negative = toxicity, hits mostly cytotoxic; hit rate 2% among 360,000; AID 686971;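 further: potency means the concentration at half of the fitted maximal effect; 0% = DMSO wells and -100% = cell-free medium wells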
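HT-1080-IDH1KD cells (IDH1 knocked down), 750/well in RPMI with 5% FBS, treated with compound 48 h at 37 degrees C. Viability by CellTiter-Glo luminescence, normalised to DMSO and no-cell wells; concentration-response curves classed.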
uPA generation = inhibitors of cell surface uPA generation. cell surface uPA generation assay, qHTS. Potency, µM (highest dose often 38.3 µM), without a hit: at the highest dose activity change, negative = inhibition, usual class: inhibitors. hit rate 0.31% among 330,000. AID 540303; active means well fitted inhibition curve with a large enough effect; inconclusive means small, poorly fitted or top-dose-only effect; inactive means no such curve, though single readings can be large or run the other way; tested in mouse RAW 264.7 cells; further: potency means the concentration at half of the fitted maximal effect; nearly all actives have a fitted effect of over 55% in size
TDP1 cell CPT = growth inhibition of DT40 Tdp1-/-;hTDP1 cells with camptothecin (screen for TDP1 inhibitors). chicken DT40 Tdp1-/-;hTDP1 cells + 20 nM CPT, ATP luminescence, 48 h. Potency, µM (series often up to 46.2 µM), without a hit: top-dose activity change, negative = growth inhibition, hits mostly inhibitors. hit rate 12% among 420,000. AID 686979; further: potency means the concentration at half of the fitted maximal effect; nearly all actives have a fitted effect of over 55% in size
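Cell growth measured by CellTiter-Glo luminescence after a minimum 48 h, 37 C compound exposure with 20 nM CPT in Tdp1-knockout DT40 cells stably expressing hTDP1, seeded 400/well; qHTS titration format.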
* marks the source's active call; other numbers are inactive results; ? = inconclusive; . = not tested or not shown; [ ] = dose if it differs, or a comment. Unless noted, the call rests on the fitted dose curve; in most records, active means well fitted curve in the direction sought with a large enough effect; inconclusive means small, poorly fitted or top-dose-only effect, or another doubt; inactive means no such curve, though single readings can be large; an effect the other way counts as inactive or inconclusive. Unless noted, on the % scale 0 is the no-effect control and ±100 the full control effect.

SMILES	HT1080NT lethal	DT40 TDP1 no CPT	IL-1B inflam inh	HT1080 IDH1KD tx	uPA generation	TDP1 cell CPT
CC(=NNC(=S)N1CCCCCC1)c1cccc2cccnc12	-8%	0.021µM*	-101*	?	-11%	0.016µM*
Cn1nnc2c(NCc3ccco3)ncnc21	.	-18%	.	.	.	-21%
CCOc1ccccc1N1C(=O)c2ccc(S(=O)(=O)c3ccc(C(=O)O)cc3)cc2C1=O	15%	1%	17	19%	2%	1%
COc1ccc(CCNC(=O)C(=O)NCC2CCCN2S(=O)(=O)c2ccccc2)cc1OC (stereo not given)	-10%	13µM*	-23	-17%	-5%	?
O=C(CCSCc1ccccc1F)N1CCN(c2ccc(F)cc2)CC1	.	26µM*	.	.	.	?
CCCCCCCCCCCNC(=O)c1ccoc1C	0%	18µM*	0	-7%	1%	21µM*
Clc1ccc(CSc2nc(NCCc3ccccc3)c3ccccc3n2)cc1	.	6.5µM*	.	.	.	9.2µM*
CC(C)C(C)NC(=O)CN1C(=O)NC(c2ccccc2)(c2ccccc2)C1=O (stereo not given)	0%	0%	-67*	0%	-1%	8%
Cc1cc(-c2ccccc2)nc(N/N=C/c2cccnc2)n1	9%	-28%	-4	0%	4%	-23%
COC(=O)c1[nH]c2ccc(F)cc2c1NC(=O)Nc1ccc(OC)cc1	-26%	6.5µM*	12	?	4%	?
COc1ccc(CNC(=O)c2cc(-c3cccc(Cl)c3)on2)cc1	.	-29%	.	.	.	?
Fc1cccc(/C=N/NC(=S)Nc2ccccc2Cl)c1	?	2.6µM*	-20	?	6%	6.5µM*
COC(=O)c1cc2oc3ccccc3c2n1Cc1c(C)cc(C)cc1C	.	-2%	.	.	.	-3%
COc1cc(Cl)c(C)cc1NC(=O)Cn1c2ncccc2c(=O)n1-c1ccccc1	.	-22%	.	.	.	?
CCC(c1nnnn1-c1ccc2c(c1)OCCO2)N1CCN(C(C)=O)CC1 (stereo not given)	18%	0%	45	25%	.	2%
Cc1c[n+](CC(=O)c2ccccc2)cs1	21%	-17%	-1	15%	1%	-10%
CCCCC(CCc1ccccn1)C(=O)c1ccccc1 (stereo not given)	6%	?	-3	-2%	-2%	23µM*
COCCNC(=O)C1(C)CCN(Cc2ccc3ccccc3c2Br)C1 (stereo not given)	-3%	10µM*	35	17%	.	29µM*
Cc1noc(C)c1-c1cc(N(C)Cc2ccco2)ncn1	.	-10%	.	.	.	?
COc1ccc(N/C=C2\CCc3ccccc3C2=O)cc1	?	?	1	?	1.3µM*	?
CN(CC(=O)O/N=C(\N)c1ccc([N+](=O)[O-])cc1)S(=O)(=O)c1ccc2ccccc2c1	-3%	-10%	22	6%	16%	-6%
Cc1ccc(S(=O)(=O)c2c(Nc3cc(C)ccc3C)sc(C(=O)c3ccc4c(c3)OCO4)c2N)cc1	.	7.3µM*	.	.	.	6.5µM*
CCCS(=O)(=O)NC(=O)C1(C)CCCN(C(=O)c2cc(OC)ccc2Br)C1 (stereo not given)	10%	-2%	38	1%	.	-4%
COc1cc(/C=N/Nc2ccc(F)cc2F)cc(OC)c1O	-17%	5.8µM*	-89*	?	9%	2.3µM*
CN(C)c1ccc(-c2nc3cc(N)ccc3o2)cc1	-5%	7%	63	-3%	?	-18%
SMILES	HT1080NT lethal	DT40 TDP1 no CPT	IL-1B inflam inh	HT1080 IDH1KD tx	uPA generation	TDP1 cell CPT
CCc1nc(SCC(=O)c2ccccc2)c2ccccc2n1	-1%	13µM*	?	-7%	-7%	?
Cc1nn(-c2ccccc2)c(Oc2ccccc2)c1C=O	-4%	13µM*	?	2%	?	16µM*
Cc1cccc(NC(=O)CCCCCN2C(=O)[C@@H]3Cc4ccccc4CN3C2=O)c1	8%	?	6	3%	-5%	-28%
CN(Cc1nc(Cc2ccccc2F)no1)CC1(N2CCOCC2)CCCCC1	3%	?	-15	1%	1%	-4%
O=C(NCc1nnnn1-c1ccc(F)c(F)c1)C(=O)c1c[nH]c2ccccc12	6%	-24%	0	1%	23%	-12%
COc1cc(N=Nc2ccc(Br)cc2)cc(C=O)c1O	-16%	4.6µM*	-20	-24%	.	5.2µM*
Cc1ccccc1N1CCN(c2ccccc2NC(=O)/C=C\C(=O)O)CC1	6%	?	16	-5%	-11%	16µM*
Cc1ccc(C)c(S(=O)(=O)N2CCN(C(=O)CNC(=O)c3ccc4ccccc4c3)CC2)c1	-19%	16µM*	-6	-18%	-11%	?
Cc1cccc(CNc2ncncc2-c2ccccc2C(F)(F)F)c1	.	-23%	.	.	.	-17%
CCCC(=O)NCCc1nc2cc([N+](=O)[O-])ccc2n1C	-9%	0%	6	8%	3%	7%
O=Cc1ccc(OCC(=O)NCC2CCCO2)cc1 (stereo not given)	9%	0%	2	9%	-1%	-10%
Cc1ccc(CN2C[C@H](Sc3ccccn3)C[C@H]2C(=O)Nc2ccc3sc(C)nc3c2)s1	.	-3%	.	.	.	19%[9.04 µM]
CC(=O)N1CCc2cc(S(=O)(=O)CCC(=O)N3CCN(c4cc(C)ccc4C)CC3)ccc21	21%	21µM*	-14	4%	-3%	?
CCC1Cc2c(nc(N)c3c(N)nc(N4CCOCC4)c(C#N)c23)O1 (stereo not given)	-8%	?	-17	-5%	-8%	?
O=C(NCc1ccc(Cl)cc1)c1ccc(NC(=O)N2CC3CCCN3c3ccccc32)cc1 (stereo not given)	.	18µM*	.	.	.	16µM*
